Screening data as filed in PubChem BioAssay.
NS1 inh: blocks influenza NS1 protein function. 0.4% of 270,000 active. Potency, µM (series often up to 46.1 µM); calls by dose curve; also: actives are rising curves; nearly all actives have a fitted effect of over 50% in size
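S. cerevisiae expressing influenza A NS1, grown in glucose, washed, then diluted 1:100 into pH 6.0 -URA galactose medium with 23 nl compound. Growth recovery read as OD600; NS1-free strain serves as control.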
Pf growth 48h: inhibits P. falciparum growth in the first generation, 48 h. P. falciparum luciferase growth in erythrocytes, 48 h. Potency, µM (highest dose often 28.7 µM), hits mostly inhibitors. 5.9% of 310,000 active
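Here the parasites carry a stable luciferase gene and grow inside erythrocytes in Albumax-based RPMI medium with compound for one erythrocytic cycle. Activity is scored as loss of luminescent signal.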
Shiga inhibitor: inhibitors of Shiga toxin in Vero cells. Vero cells, Shiga toxin protein synthesis inhibition reporter. 9.2% of 290,000 active. inhibition, % at 38.7 µM. AID 2315; in the data active = inhibition mostly above about 28%, no sharp cut-off; inactive = mostly below about 43%
FBPA Giardia inh: Giardia lamblia aldolase inhibition | A8B2U2 | purified Giardia FBPA | Potency, µM (doses to about 59.6 µM), hits mostly inhibitors | 0.71% of 290,000 active; also: nearly all actives have a fitted effect of over 55% in size
Target sequence (A8B2U2 whole entry, looked up): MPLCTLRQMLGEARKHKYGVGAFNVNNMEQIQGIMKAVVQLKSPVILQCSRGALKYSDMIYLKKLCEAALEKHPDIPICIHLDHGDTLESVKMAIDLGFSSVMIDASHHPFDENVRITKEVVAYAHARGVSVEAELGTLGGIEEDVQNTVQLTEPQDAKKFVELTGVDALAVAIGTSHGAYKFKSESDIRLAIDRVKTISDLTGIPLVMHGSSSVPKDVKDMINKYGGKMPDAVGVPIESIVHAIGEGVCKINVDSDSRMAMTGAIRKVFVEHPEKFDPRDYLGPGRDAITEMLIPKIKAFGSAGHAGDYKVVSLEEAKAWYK
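40 nM FBPA preincubated 10 min at RT with compound (up to 57.5 uM final), then substrate plus GAPDH/TPI/NAD/arsenate coupling and diaphorase/resazurin added. Fluorescence read after 20 min at RT, 525/598 nm.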
Pf growth 96h: inhibits malaria parasite growth, 96 h; 6.9% of 320,000 active; P. falciparum luciferase reporter growth, 96 h; Potency, µM (titrated, usually from 28.7 µM), hits mostly inhibitors
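Delayed-death screen, second-generation endpoint: infected erythrocytes, 2% hematocrit, 0.05% parasitemia final; 96 hours at 37 C, 5% CO2; luciferase detection reagent; luminescence decrease equals reduced growth.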
CHX counter: counter-screen hit for Shiga toxin inhibitors, cycloheximide; max response, %; 12% of 300,000 active; cell reporter, cycloheximide protein synthesis inhibition counterscreen; AID 2314; in the data active = max response mostly above about 13%, no sharp cut-off; inactive = mostly below about 14%; also: read at 38.3 µM for the half of the compounds with a filed dose
Large screens that a line does not name were inactive. Hits are enriched below; roughly 21% of the tested compounds scored in any of these assays. Unless noted, calls follow the shape of the dose curve; as a rule, active = well fitted curve in the direction sought with a large enough effect; inconclusive = small, poorly fitted or top-dose-only effect, or another doubt; inactive = no such curve, though single readings can be large; an effect the other way counts as inactive or inconclusive.

CCOC(=O)N1CCN(C(=O)CCCn2nc(C)c3sc4ccccc4c3c2=O)CC1	Pf growth 48h 5.2µM, Shiga inhibitor 68
COc1cccc(C(=O)N2c3ccccc3Sc3ccccc32)c1	Pf growth 48h 10.4µM, FBPA Giardia inh inconclusive
Cc1ccccc1CN(C)CC(=O)Nc1ccccc1-c1ccccc1	Pf growth 48h inconclusive, Pf growth 96h 9.3µM
O=C(CNS(=O)(=O)c1ccccc1)N/N=C/c1ccccc1[N+](=O)[O-]	none
C=CCN1C(=O)/C(=C/c2cccs2)C(=O)NC1=S	none
Cc1ccc(O)c(NC(=O)c2noc(C(C)C)c2[N+](=O)[O-])c1	Pf growth 96h inconclusive, CHX counter 42 (no result: NS1 inh)
CC/C(=N\NC(=O)c1ccccc1Cl)c1c(O)n(C2CCCCC2)c(=O)[nH]c1=O	Pf growth 96h inconclusive, CHX counter 14 (no result: FBPA Giardia inh)
CSc1nc(N(C)NC(=O)c2ccc(F)cc2)c2ccccc2n1	Pf growth 48h 2.1µM, Pf growth 96h 2.3µM
COC(=O)c1cc2c(C)c(C)c3ccccn3c-2c1C(=O)OC	Pf growth 96h 13µM (no result: Pf growth 48h)
COc1ccc(CC(=O)NC2CCS(=O)(=O)C2)cc1 (configuration not stated)	none (no result: NS1 inh, Shiga inhibitor, FBPA Giardia inh, CHX counter)
O=C(CCCCCn1c(=S)[nH]c2cc3c(cc2c1=O)OCO3)N1CCN(Cc2ccccc2)CC1	Pf growth 48h 12µM
CC(=O)NCc1ccc(C(=O)CCl)s1	Pf growth 48h 4.15µM, Pf growth 96h inconclusive
O=[N+]([O-])c1ccc(N/N=C/c2cn(Cc3ccc(F)cc3)c3ccccc23)nc1	none
O=C(CNC(=O)/C(=C/c1ccccc1)NC(=O)c1ccc(Br)cc1)OCc1ccccc1	none
CC(C)(C)CC(C)(C)NC(=O)c1ccc2snnc2c1	none
CCN(CC(=O)Nc1ccc(Br)cc1)C(=O)c1nc2nc(C)cc(C)n2n1	Pf growth 96h inconclusive (no result: NS1 inh, Shiga inhibitor, FBPA Giardia inh, CHX counter)
CC(C(=O)NCc1cccc(Cl)c1)N1C(=O)c2ccccc2C1=O (configuration not stated)	none
CC(NS(=O)(=O)c1ccc2c(c1)OCCCO2)C(=O)O (configuration not stated)	none
Cc1c(C(=O)NCCc2ccccc2)oc2ccccc12	Shiga inhibitor 75, CHX counter 29
COc1ccc(NC(=O)c2csc3c2CCCC3)cc1	Shiga inhibitor 72, CHX counter 51
CCOC(=O)Cn1c(S(=O)(=O)Cc2ccc(Cl)cc2)nc(-c2ccccc2)c1-c1ccccc1	Pf growth 48h inconclusive, Pf growth 96h 10µM
NC(=O)c1ccccc1NC(=O)/C=C/c1ccc(Cl)cc1	Shiga inhibitor 90, CHX counter 48
Cc1ccccc1NC(=O)NCCc1ccc(Cl)cc1	Pf growth 48h inconclusive
COC(=O)C1=C(C)N(Cc2ccccc2)C(=NCc2cc(OC)c(OC)c(OC)c2)N[C@H]1CCc1ccccc1	Pf growth 48h 13.1µM, Pf growth 96h inconclusive
N[C@@H](CO)c1cn([C@@H](Cc2cc3ccccc3[nH]2)C(=O)N2CCNCC2)nn1	none
CCCCCc1cc(=O)oc2c(C(CCN(CC)CC)c3ccc(OC)cc3)c(OC)cc(OC)c12 (configuration not stated)	Pf growth 48h 3.3µM, Pf growth 96h 1.9µM
Cc1noc(/C=C/N(C)C)c1S(=O)(=O)N1CCCC(C(=O)NC2CCCCC2C)C1 (configuration not stated)	NS1 inh inconclusive (no result: Pf growth 48h)
O=C(CNS(=O)(=O)c1ccccc1)N1CCN(Cc2ccccc2)CC1	none (no result: FBPA Giardia inh)
CC(C)(C)Cc1nc(-c2ccccn2)no1	Shiga inhibitor 76, CHX counter 34
COc1ccccc1Nc1nc(N)nc(CSc2nccc(C)n2)n1	Pf growth 96h 0.93µM
O=c1nc2ccccc2c2n1CC(CN1CCN(C(c3ccccc3)c3ccccc3)CC1)N2 (configuration not stated)	Pf growth 48h inconclusive, Pf growth 96h inconclusive
Cc1c(C)n(CCc2ccccc2)c2ncnc(NCCO)c12	Shiga inhibitor 67.9, CHX counter 52.3
COc1cccc2cc(CC(=O)c3ccccc3)c(=O)oc12	Shiga inhibitor 44
OC(COc1ccc(CNCc2cccnc2)cc1)CN1CCc2ccccc2C1 (configuration not stated)	Pf growth 48h inconclusive
O=C(NCCN1Cc2ccccc2C1=O)c1cccs1	Shiga inhibitor 47, Pf growth 96h inconclusive, CHX counter 21
CCCNC(=S)N1CCN(c2nc(-c3ccc(C)cc3)cs2)CC1	Pf growth 96h inconclusive, CHX counter 13
COc1ccc(/C=N/NC(=O)c2nn(-c3ccccc3)c(=O)c3c(N)scc23)cc1	Pf growth 48h inconclusive, FBPA Giardia inh 2.5µM, Pf growth 96h inconclusive
O=C(O)Cc1cccc(OCCCN(Cc2cccc(C(F)(F)F)c2Cl)CC(c2ccccc2)c2ccccc2)c1	none (no result: NS1 inh, Pf growth 48h, Pf growth 96h)
CC(C)(C)n1nnnc1C(c1cccnc1)N1CCN(C2CCCCC2)CC1 (configuration not stated)	none
CN(C)CCCN(C(=O)COc1ccccc1)c1nc2ccc(Cl)cc2s1	none (no result: NS1 inh)
COc1ccccc1NC(=O)c1c(N=Cc2ccccc2O)cnn1C	none
COc1cccc(CNC(=O)CN2C(=O)COc3ccc(S(=O)(=O)N4CCOCC4)cc32)c1	Pf growth 96h inconclusive (no result: FBPA Giardia inh)
COc1ccc(C(=O)Nc2cccc(C)c2)cc1	Shiga inhibitor 61, CHX counter 28
c1ccc(CN2CCOCC2)cc1	none (no result: Pf growth 96h)
O=C1CC(=Nc2ccccc2)NN1c1ccccc1	Pf growth 48h inconclusive, Pf growth 96h 13.1µM, CHX counter 13.6
Cc1ccc(C(=O)/C=C/c2c[nH]c3ccccc23)cc1	Shiga inhibitor 148.0, CHX counter 51.9
Cc1ccccc1-n1c(O)cc(=O)[nH]c1=S	none
Cc1cc(C)c(-n2nnnc2SCC(=O)c2cccs2)c(C)c1	Shiga inhibitor 39, CHX counter 24
CCN(CC)c1nc2n(c(=O)n1)CCO2	none
O=C(NCC(c1ccco1)N1CCCC1)c1cc2cc(Cl)ccc2o1 (configuration not stated)	Pf growth 48h inconclusive, Pf growth 96h 9.28µM (no result: NS1 inh, Shiga inhibitor, FBPA Giardia inh, CHX counter)
CC(=O)Nc1cc2c(s1)c1cnn(Cc3ccccc3F)c(=O)c1n2C	none (no result: NS1 inh, Shiga inhibitor, FBPA Giardia inh, CHX counter)
COC(=O)c1ccc(NC(=O)CSc2ccc(-c3ccccn3)nn2)cc1	none (no result: FBPA Giardia inh)
Clc1ccc(CN2CCSCC2)cc1Cl	FBPA Giardia inh inconclusive
COc1ccc(S(=O)(=O)Nc2ccccc2Cl)cc1NC(C)=O	none (no result: NS1 inh)
CN(Cc1nc(Cc2ccccc2F)no1)[C@@H]1CS(=O)(=O)C[C@H]1O	Pf growth 96h 12µM
C/C(=C\c1ccccc1)C(=O)NCCc1ccccc1	Shiga inhibitor 66, CHX counter 31
CCCN(CC(=O)Nc1ccc(F)c(F)c1F)C(=O)c1cc([N+](=O)[O-])ccc1N1CCOCC1	Pf growth 96h inconclusive (no result: NS1 inh, Shiga inhibitor, FBPA Giardia inh, CHX counter)
O=C(COC(=O)c1ccccc1Nc1cccc(C(F)(F)F)c1)NCc1ccco1	CHX counter 16.9
CCN(CC)c1ccc(N=Cc2ccc([N+](=O)[O-])o2)cc1	Pf growth 48h 1.65µM, Shiga inhibitor 138.6, FBPA Giardia inh inconclusive, Pf growth 96h 2.94µM, CHX counter 56.9
